Among all 400,000 compounds or so, about 5,500 (1.4%) were called active. Inconclusive results (about 9%) are left out. Calls come from the whole dose curve; as a rule, active = well fitted cell-killing curve with a large enough effect; inconclusive = small, poorly fitted or top-dose-only effect, or effect the other way; inactive = flat fitted curve, though single readings scatter. What follows is part of a selection rich in actives, with near analogues and random picks from the rest. Entries that show only a call come without a potency.
Test: qHTS assay for MDR1-selective chemotherapeutics: Primary screen using the parental adenocarcinoma cell KB-3-1; note: nearly all actives have a fitted effect of over 60% in size
Details: KB-3-1 viability, CellTiter-Glo ATP luminescence, 72 h; series mostly up to 46.1 µM
Procedure, shortened: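 Using CellTiter-Glo luminescence, growth of non-resistant KB-3-1 adenocarcinoma cells is assessed 72 h after pin-tool compound addition at 37 °C. Normalized responses across the concentration series yield fitted curves.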
Potency is the fitted concentration of half-maximal effect.

| SMILES | Potency |
| --- | --- |
| COc1ccc2c(c1OC)C(=O)OC2Nc1nc(-c2ccccc2)cs1 (configuration not stated) | 3.66 µM (active) |
| CCOC(=O)c1cc2cc(C)ccc2[nH]1 | inactive |
| N#Cc1ccc(OC2=NS(=O)(=O)c3ccccc32)cc1 | inactive |
| Cc1cc(Cl)ccc1OCC(=O)N(Cc1ccc(N(C)C)cc1)C1CCS(=O)(=O)C1 (configuration not stated) | inactive |
| CC(C)Cn1c(=O)c2ccccc2n2c(-c3cccc(Cl)c3)nnc12 | inactive |
| O=c1[nH]c(CCl)nc2cc(-c3ccc(Cl)cc3)sc12 | 9.2 µM (active) |
| CN(C)Cc1cn(-c2ccccc2)nc1-c1ccccc1 | inactive |
| CC(C)C1C(=O)N(Cc2cn(CCC3OCCO3)nn2)CCS(=O)(=O)N1Cc1ccc(-c2ccccc2C(F)(F)F)cc1 (configuration not stated) | inactive |
| O=C(Cn1cnc2c(cnn2-c2ccc(F)cc2)c1=O)NCCc1ccccc1 | inactive |
| Cc1ccc(C)c(S(=O)(=O)N2CCN(c3ncnc4sccc34)CC2)c1 | 9.2 µM (active) |
| COc1cc(NS(=O)(=O)c2cccs2)cc(OC)c1 | inactive |
| Cc1ccc(S(=O)(=O)c2c(Nc3cccc(Cl)c3)sc(C(=O)c3ccc4c(c3)OCO4)c2N)cc1 | 14.6 µM (active) |
| O=[n+]1c2c(n([O-])c3cc(Br)ccc31)CCC2 | inactive |
| Cc1cc(C)c(NC(=O)c2cc3sc(Cl)cc3n2C)c(C)c1 | inactive |
| Cc1ccc(-c2nc(CS(=O)(=O)CC(=O)NCc3ccccc3Cl)c(C)o2)cc1 | inactive |
| CCCc1cc(-c2nc(-c3ccc(C)cc3)cs2)ccn1 | 11.6 µM (active) |
| COc1ccc(Nc2ncc(C(=O)N3CCN(c4ccccc4OC)CC3)c3ccccc23)cc1 | inactive |
| CC(=O)Nc1ccc(NC(=O)CCCc2nc(-c3ccc(C(C)(C)C)cc3)no2)cc1 | inactive |
| CCCCCc1c(Cc2ccccc2)ncn1CCc1ccccc1OC | 16.4 µM (active) |

| SMILES | Potency |
| --- | --- |
| CC1CCCN(c2csc3ccc(F)cc3c2=O)C1 (configuration not stated) | inactive |
| COc1ccccc1N1CCN(C(=O)C2CCN(S(=O)(=O)c3c(C)noc3/C=C/c3ccc(C)cc3)CC2)CC1 | inactive |
| COc1ccc(C(=O)c2oc3ccccc3c2NC(=O)COc2cccc(C)c2)cc1 | inactive |
| Nc1ccc(C(=O)N2CCN(S(=O)(=O)c3ccc(Cl)cc3)CC2)cc1[N+](=O)[O-] | inactive |
| CC(=O)Nc1ccc(NC(=O)c2cc3sccc3n2Cc2ccc(F)cc2)cc1 | inactive |
| CCOC(=O)c1ccc(N2C(=O)c3n[nH]c(C)c3C2c2ccc(O)c(OC)c2)cc1 (configuration not stated) | inactive |
| CCOc1ccc(-c2cc3c(=O)n(CC(=O)NCc4ccc(OC)cc4)ccn3n2)cc1 | inactive |
| Brc1cccc[n+]1Cc1cccc(C[n+]2ccccc2Br)c1 | inactive |
| COc1cc(C(=O)N2CCN(C(=O)COc3cccc(C)c3)CC2)cc(OC)c1OC | inactive |
| O=C(NCc1ccccc1Cl)C1=Cc2cc(Br)ccc2OC1 | inactive |
| CCCCn1cc(S(=O)(=O)c2ccc(OCC)cc2)c(=O)c2cc(OC)c(OC)cc21 | inactive |
| COCCn1c(CCC(=O)Nc2cc(C)ccc2C)nc2cccnc21 | inactive |
| CC1CCN(C(=O)c2ccc(S(=O)(=O)Cc3cc(F)ccc3F)c([N+](=O)[O-])c2)CC1 | 23.1 µM (active) |
| CCOc1ccc(NC(=O)Cn2cc(C(=O)c3ccc(C)cc3)c(=O)c3cc4c(cc32)OCCO4)cc1 | inactive |
| COc1ccc(NC(=O)c2ccco2)cc1NC(=O)COc1ccc(C)c(C)c1 | inactive |
| Cc1ccc(C)c(N2CCN(C(=O)C3CCC(CNS(=O)(=O)c4cccs4)CC3)CC2)c1 (configuration not stated) | inactive |
| OC(Cc1ccc2ccccc2n1)c1ccc(Cl)c(Cl)c1 (configuration not stated) | inactive |
| COc1ccccc1CN1CCN(Cc2cc(OC)c(OC)cc2OC)CC1 | inactive |
| CCCC1=Nc2cc(C(=O)NCCN3CCCC3)ccc2Sc2ccccc21 | inactive |

| SMILES | Potency |
| --- | --- |
| CC(=O)Nc1cccc(-c2ccnc3c2CC(C)(C(=O)NCc2ccco2)O3)c1 (configuration not stated) | inactive |
| O=C(NCc1cccnc1)C(=O)NCC(c1cccnc1)N1CCN(c2ccccc2)CC1 (configuration not stated) | inactive |
| O=C(CSc1ccsc1[N+](=O)[O-])N1CCCCC1 | 18.4 µM (active) |
| O=C(CCNC(=O)c1ccc(Cl)cc1)NC1CCCc2ccccc21 (configuration not stated) | 7.31 µM (active) |
| CCN1CCN(C(c2cccnc2)c2cc(Cl)c3cccnc3c2O)CC1 (configuration not stated) | 7.31 µM (active) |
| CC1CCCCN1CC(=O)N1CCCc2c1c(=O)oc1ccc(OCc3ccccc3)cc21 (configuration not stated) | inactive |
| Cc1ccc(Cl)cc1NC(=O)CSc1nccn1C | inactive |
| N#Cc1nc(NCc2ccc(Cl)c(Cl)c2)c2ncn(CCCO)c2n1 | inactive |
| Cc1cc2nc(NC(=O)c3ccc(S(=O)(=O)N4CCOCC4)cc3)sc2cc1C | inactive |
| O=C(NCCCO)C(=O)Nc1c2c(nn1-c1ccc(F)cc1)CSC2 | inactive |
| O=C1CCCC2=C1[C@@]1(CCC(c3ccccc3)C1)N=C(Nc1nc3ccccc3o1)N2 (some centres not stated) | inactive |
| Cc1ccc(C(=O)Cn2cccn2)cc1 | inactive |
| ClC/C=C/C[n+]1ccccc1Cl | inactive |
| C/C(=N/NC(=O)CCc1ccccc1)c1ccco1 | inactive |
| Cc1csc(NC(=S)Nc2cccc(Cl)c2)n1 | 20.6 µM (active) |
| CCCCCn1c(=O)[nH]c2cc(C(=O)NCCN(C)CCCC)ccc2c1=O | inactive |
| CC(NC(=O)c1cccc2ccccc12)c1ccc2c(c1)CCCC2 (configuration not stated) | 10.3 µM (active) |
| CSc1nc(Nc2ccc(F)cc2)cc(-c2ccccc2)n1 | inactive |
| Cc1ccccc1CSCCNC(=O)C1CCN(S(=O)(=O)Cc2ccccc2)CC1 | inactive |

— PubChem BioAssay AID1347075 (National Center for Advancing Translational Sciences (NCATS), 2019)
